Most compounds without a hit are left out; they make up all but 3.5% or so of the library.
GPR151 activ: activates the human receptor GPR151; PathHunter beta-arrestin GPR151 cells, luminescence; activation, % at 11.2 µM; 650,000 tested, 1% active; in the data active means activation above about 4.9%;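 further: 0% = median of compound wells and 100% = cells with positive control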
Target sequence (Q8TDV0 whole entry, looked up): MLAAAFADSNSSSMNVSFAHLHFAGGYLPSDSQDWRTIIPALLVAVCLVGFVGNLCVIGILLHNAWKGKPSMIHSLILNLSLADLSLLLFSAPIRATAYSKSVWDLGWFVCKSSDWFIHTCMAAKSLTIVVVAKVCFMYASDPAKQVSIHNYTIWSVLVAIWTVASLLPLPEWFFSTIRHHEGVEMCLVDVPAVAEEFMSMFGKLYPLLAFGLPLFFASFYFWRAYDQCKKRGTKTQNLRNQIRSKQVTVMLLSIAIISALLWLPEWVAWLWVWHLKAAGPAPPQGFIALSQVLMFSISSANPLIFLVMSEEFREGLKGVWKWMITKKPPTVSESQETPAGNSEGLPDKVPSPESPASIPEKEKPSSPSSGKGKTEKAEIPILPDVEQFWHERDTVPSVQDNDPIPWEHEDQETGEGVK
FBW7 act: human FBW7 E3 ligase activation, primary screen; Q969H0; AlphaScreen FBW7–phospho-cyclin E peptide binding, activator screen; normalized activity (activation), % at 26.1 µM; 650,000 tested, 0.13% active; AID 1259310; in the data active means normalized activity above about 1.9%;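 further: purified mutant Fbw7 with reduced substrate affinity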
TEAD-YAP inh: TEAD-YAP interaction inhibition; HEK-TIYL cells, TEAD-Gal4/YAP UAS-luciferase luminescence; inhibition, % at 9.12 µM; 640,000 tested, 1.4% active; AID 1259422; in the data active means inhibition above about 32%;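 further: 0% = median of test compound wells and 100% = reference inhibitor wells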
MITF primary: human MITF inhibition, primary screen; 650,000 tested, 0.91% active; AlphaScreen MITF homodimerization, bead proximity signal; inhibition, % at 2.6 µM; AID 1259374; in the data active means inhibition above about 50%;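 further: 0% = vehicle wells with protein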
GPR151 conf act: human GPR151 activation, confirmation screen; shares compounds with GPR151 activ; GPR151 PathHunter beta-arrestin cells, luminescence, 90 min; % of EA-reagent control over plate median; activation, % at 11.2 µM; 6,700 tested, under 10 active; AID 1508609;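 active means mean percent activation across replicates above the confirmation screen cutoff of 4.91%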
GPR119 ag: counter-screen for GPR151 activators: effect on human GPR119; activation, % at 11.2 µM; 6,700 tested, 0.3% active; shares compounds with GPR151 activ; GPR119 PathHunter beta-arrestin cells, luminescence, 90 min; 0 = compound-well median, 100 = enzyme-acceptor control;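 active means mean percent activation in the counterscreen above 29.09%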;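 further: counterscreen on off-target GPR119 to flag nonselective hits from the GPR151 activator screen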
* hit, by the source's call; x = no result shown; ! = a repeat was not active.

SMILES | GPR151 activ | FBW7 act | TEAD-YAP inh | MITF primary | GPR151 conf act | GPR119 ag
Cc1cnc(Nc2ccc(C(F)(F)F)cc2)nc1NCCO | -1 | 0 | 2 | 17 | x | x
O=C1c2cccc3cccc(c23)N1Cc1c(O)ccc2ccccc12 | 5.5* | 0 | 6 | 4 | 0 | -6
O=C(NCCN1CCCCCC1)c1ncoc1-c1ccc(Cl)cc1 | 5.9* | 0 | 6 | -20 | 0 | 10
CCCOc1ccc(C2C3=C(CCCC3=O)Nc3ccc4nc(C)ccc4c32)cc1 (configuration not stated) | 0 | 0 | 9 | 9 | x | x
CCOC(=O)/C(C#N)=C\c1ccc(C(C)C)cc1 | 1 | 0 | 3 | -6 | x | x
CCn1c(SCC(=O)c2ccccc2)nnc1C(C)C | 13* | 0 | -15 | -9 | 1 | 9
Cc1sc2ncnc(N3CCN(c4ccc([N+](=O)[O-])cc4)CC3)c2c1C | 1 | 0 | 5 | -3 | x | x
CC(C)(C)c1ccc(OCC(=O)Nc2ccc(OCC(=O)O)cc2)cc1 | 5.2* | 0 | 7 | 11 | 0 | 4
O=C1N[C@@H](Cc2c[nH]c3ccccc23)C(=O)N2CCN(Cc3cccc4cccnc34)C[C@H]12 | 0 | 0 | 15 | 12 | x | x
COC(=O)c1ccc(C)c(NS(=O)(=O)c2ccc(C)c([N+](=O)[O-])c2)c1 | 0 | 0 | 11 | 10 | x | x
Cc1cc(NCCN2CCOCC2)nc(Cl)n1 | 6.2* | 0 | -2 | 2 | -1 | -9
CCCCC(Sc1nc2ccccc2c2nc(-c3ccccc3OC)nn12)C(=O)OCC (configuration not stated) | 5.4* | 0 | -8 | -3 | 0 | 2
N#Cc1ccccc1OCC(=O)N/N=C/c1ccc(O)c([N+](=O)[O-])c1 | 1 | 0 | -14 | -6 | x | x
CSc1ccc(Cc2nnc(NC(=O)c3cc(C)oc3C)o2)cc1 | -1 | 0 | 11 | 2 | x | x
CCCCCCCCCCCCCCCC(=O)NCCO | 9.1*! | 0 | 11 | -9 | 0 | 11
CN(C)CC(O)COC(c1ccccc1)c1ccccc1 (configuration not stated) | 7.7* | 0 | 7 | -4 | 0 | -4
COc1cccc(-c2ccc(=O)n(CC(=O)Nc3ccc(C(=O)N4CCCC4)cc3)n2)c1 | 1 | 0 | -10 | 0 | x | x
O=C(Nc1ccc(F)cc1)Nc1nnc(SCc2ccccc2)s1 | 5.0* | 0 | 7 | 9 | 0 | 19
Cc1ccc(C)c(N2CCN(C(=O)c3ccc4c(c3)NC(=O)C(CSCc3c(F)cccc3Cl)N4)CC2)c1 (configuration not stated) | 0 | 1 | 2 | 2 | x | x
S=C(NCCCn1ccnc1)Nc1ccc(Br)cc1 | 5.1* | 0 | -5 | 8 | -1 | -8
CC(C)N1CC(C(=O)Nc2ccc(F)c([N+](=O)[O-])c2)CC1=O (configuration not stated) | 0 | 0 | 2 | 3 | x | x
CC1CN(CC(=O)NCc2nc(-c3ccccc3)n[nH]2)Cc2ccccc2O1 (configuration not stated) | 0 | 0 | 6 | 1 | x | x
Cc1ccc([N+](=O)[O-])c(OCCOCCN2CCc3ccccc3C2)c1 | 5.7* | 0 | 11 | -2 | 1 | -4
C/C(=N\NC(=O)c1cc2ccccc2cc1O)c1ccccc1 | 4 | 0 | -2 | -25 | x | x
CC/C=C\C/C=C\C/C=C\C/C=C\C=C\[C@@H](O)CCCC(=O)O | -1 | x | x | 4 | x | x
SMILES | GPR151 activ | FBW7 act | TEAD-YAP inh | MITF primary | GPR151 conf act | GPR119 ag
COc1ccccc1OCC(=O)N/N=C/c1ccc([N+](=O)[O-])cc1 | 2 | 0 | 0 | -24 | x | x
COc1ccc(NC(=O)C2CCN(c3nnc(N4CCCC4=O)s3)CC2)cc1 | 6.3* | 0 | 1 | -5 | 1 | -4
COc1ccc(S(=O)(=O)NCc2csc(-c3cccnc3)n2)cc1OC | 6.5* | 0 | 11 | 11 | 1 | 8
CCOC(=O)c1ccc(NC(=O)CCSc2nc(N)c3c(C)c(C)sc3n2)cc1 | 6.8* | 0 | 1 | 1 | 0 | 0
COc1ccccc1NS(=O)(=O)c1cccc(C(F)(F)F)c1 | 6.8* | 0 | 3 | -6 | 0 | 10
O=C(NCCCO)C(=O)NCC1OCCCN1S(=O)(=O)c1ccc(Cl)cc1 (configuration not stated) | 9.5* | 0 | -9 | -3 | 0 | -6
CCC(=O)NNc1nc2ccc(OC)cc2s1 | 6.3* | 1 | 3 | -9 | 1 | 6
COc1ccc(C2NC(=O)N(C)C(C)=C2[N+](=O)[O-])cc1OC (configuration not stated) | 0 | 0 | -5 | 2 | x | x
Cc1nc2c(-c3ccccc3)c(C)nn2c(C)c1CCC(=O)Nc1ccccn1 | 5.0* | 0 | -1 | 1 | 0 | 3
CCOc1ccc(C2Oc3c(OCC)cccc3C3CC(c4ccc(C)o4)=NN32)cc1 (configuration not stated) | -2 | 0 | -33 | 0 | x | x
O=C(CNC(=O)c1cccc(Br)c1)OCCOc1ccccc1F | 4 | 0 | 4 | -12 | x | x
c1ccc(Oc2ccc(-c3[nH]c(-c4ccccc4)nc3-c3ccccc3)cc2)cc1 | 5.3* | 0 | 0 | 5 | 1 | 5
CCOC(=O)N1CCN(c2cc(N3CCN(C)CC3)c(F)cc2[N+](=O)[O-])CC1 | 8.3* | 0 | 5 | 19 | 0 | -2
CC(Oc1cccc(Cl)c1)C(=O)Nc1cccc(F)c1 (configuration not stated) | 0 | 0 | 2 | 20 | x | x
CCOC(=O)C1CCN(Cc2ccccc2[N+](=O)[O-])CC1 | 2 | 0 | 8 | 17 | x | x
CC1(C)CC(=O)N(CC(=O)O)c2ccccc2S1(=O)=O | -2 | 0 | 7 | 12 | x | x
CCN(CC)CCNC(=O)CN1CC(=O)N2CCCC2C1=O (configuration not stated) | 5.9* | 0 | -3 | 4 | 0 | 5
COC(=O)c1ccc(C(=O)OC)c(NC(=O)CSc2nnc(-c3ccco3)o2)c1 | 3 | 0 | -4 | -6 | x | x
COc1cccc(CN2C(=O)C3C(C(=O)Nc4cccc(C)c4)C4C=CC3(O4)C2C(=O)NC2CCCCC2C)c1 (configuration not stated) | 5.5* | 0 | 3 | -4 | 0 | 9
CCC1CN(CCC(=O)NCCc2nc3ccccc3[nH]2)Cc2cc(OC)ccc2O1 (configuration not stated) | 7.0* | 0 | 8 | -3 | 0 | 1
N#Cc1ccccc1C(Br)C(Br)C(=O)O (configuration not stated) | 6.0* | 0 | -5 | -2 | -1 | -8
CCOC(=O)CCC(=O)Nc1cccc(Cl)c1Cl | 6.9* | 0 | 4 | 5 | 0 | -4
COc1ccc([N+](=O)[O-])cc1NC(=O)/C=C/c1ccc(F)cc1 | 8.8* | 0 | 19 | 12 | 0 | -15
O=C(/C=C/c1ccc(Cl)cc1Cl)NCCNc1ccc([N+](=O)[O-])cc1C(F)(F)F | 1 | 0 | -2 | 11 | x | x
